Screening data as filed in PubChem.
esBAF inh: blocks esBAF chromatin remodeling in mouse ES cells | Bmi1-luciferase knock-in reporter, 24 h; 100% = twice the neutral-well signal | reporter increase, % at 12.5 µM | hit rate 2% among 350,000 | AID 602393; in the data active = activation above about 40%;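 also: 0% = median of the plate's neutral control wells and 100% = double that signal; a rise in the Bmi1 reporter signal indicates esBAF inhibition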
NadD block: inhibitors of Staphylococcus aureus NadD; inhibition, % at 20 µM; AID 602399; hit rate 0.78% among 360,000; purified NadD enzyme, colorimetric absorbance read-out; in the data active = inhibition above about 26%
SMARCA2 activ: activators of SMARCA2 function | MG213 cells, MMTV-luciferase reporter, dexamethasone, overnight | activation, % at 9.1 µM | hit rate 1% among 370,000 | AID 652017; in the data active = activation above about 7.8%;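 also: 0% = vehicle wells and 100% = reference activator wells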
Vif inh: HIV Vif inhibition | HEK293T cells, Vif self-association by quenched fluorescence, imaging, 24 h | inhibition, % at 7.49 µM | hit rate 0.35% among 340,000 | AID 602346; in the data active = inhibition above about 50%, passing the limit was not always enough
GRIN3A LBD mod: modulates the human NR3A ligand-binding domain; hit rate 2.5% among 340,000; Tm shift relative to glycine control, % at 25 µM; NR3A LBD differential scanning fluorimetry, Tm shift; 0% = protein alone, 100% = glycine-bound protein;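 active = melting temperature shift of at least 10% of the positive control shift, at one fixed dose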
SKN-1 inh: C. elegans SKN-1 inhibition; C. elegans VP596 Pgst-4::GFP/RFP ratio, acrylamide-induced, 24 h; inhibition, % at 21.8 µM; hit rate 0.49% among 360,000;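 active = interference check ratio from 0.5 to 1.5 plus GFP to RFP signal ratio inhibition reaching or exceeding a fixed threshold, cut at about 30% in these data, passing the limit was not always enough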
The depositor's hits bear a star; / = not tested or not shown. The list is not random: actives were taken first. Their share in the collection is about 5.2%.

SMILES	esBAF inh	NadD block	SMARCA2 activ	Vif inh	GRIN3A LBD mod	SKN-1 inh
Sc1oc(-c2ccccc2)cc1C=Nc1ccccc1	85*	13	2	-3	14*	7
C(=C/c1nccc2c1[nH]c1ccccc12)/c1ccc2c(c1)OCO2	76*	19	0	72*	13*	13
C[C@@H]1CCCCO[C@@H](CN(C)C(=O)NC2CCCCC2)[C@@H](C)CN([C@H](C)CO)C(=O)c2cc(NC(=O)c3ccccc3)ccc2O1	-3	/	/	/	/	/
O=C(Nc1ccc2snnc2c1)N1CCSCC1	10	-2	3	-6	-2	39*
CC1(C)CC(=O)c2c(O)c(-c3ccccc3)c(=O)n(-c3ccccc3)c2C1	/	0	4	-1	12*	17
COc1ccc(C(=O)Nn2c(SCc3ccc([N+](=O)[O-])cc3)nc3ccccc3c2=O)cc1	-37	33*	2	-1	0	-5
CN(C)c1cccc(NC(=O)c2cccc3c(-c4ccc(F)c(F)c4)coc23)c1	41*	3	-3	-1	/	14
C[C@H]1CN([C@@H](C)CO)C(=O)c2cc(NC(=O)CCCN(C)C)ccc2O[C@@H]1CN(C)S(C)(=O)=O	1	/	/	/	/	/
COc1cccc(N(C(=O)Cc2cccs2)C(C(=O)NC2CCCC2)c2ccncc2)c1 (stereo not given)	52*	0	-1	4	-3	7
Cc1cccc(NC(=O)c2cc(-c3ccc(C)c(C)c3O)n[nH]2)c1	43*	-7	2	9	35*	-4
COc1ccc(NC(=O)Nc2ccc3c(c2)C(=O)N([C@H](C)CO)C[C@H](C)[C@@H](CN(C)C(=O)Nc2ccc(F)cc2)OCCCC[C@@H](C)O3)cc1	-1	/	/	/	/	/
O=C(Nc1cccc(Br)c1)c1ccc(CSc2ccccc2)cc1	/	5	-1	5	30*	-10
O=[N+]([O-])c1cccc(C=NN2CCCCCC2)c1	79*	-2	1	7	2	-16
O=C(Cn1cc(C(F)(F)F)cc(Cl)c1=O)NCc1ccc(F)cc1	58*	-5	7	26	0	-6
CC1CCN(c2ccc3c(c2)S(=O)(=O)c2cccc(C(=O)NC4CCCCC4)c2C3=O)CC1	22	22	2	51*	-1	22
Nc1ccc(Nc2nc(-c3cc4ccccc4oc3=O)cs2)cc1	81*	14	2	-5	5	-15
COc1ccc(S(=O)(=O)N(C)C[C@H]2OCCCC[C@H](C)Oc3ccc(NC(=O)Nc4cccc5ccccc45)cc3C(=O)N([C@@H](C)CO)C[C@H]2C)cc1	3	/	/	/	/	/
C[C@H]1CN([C@@H](C)CO)C(=O)c2cc(C3=CCCCC3)cnc2O[C@H]1CN(C)C(=O)c1ccncc1	2	/	/	/	/	/
Cc1ccc(OCCC(=O)OCC(=O)NCc2ccccc2)cc1	/	-2	-1	11	0	-5
COc1ccc(S(=O)(=O)N2C[C@H](O)COC[C@H]3O[C@@H](CC(=O)NCCN4CCCCC4)CC[C@@H]32)cc1	-1	/	/	/	/	/
C[C@H](CO)N1C[C@H](C)[C@H](CN(C)C)OCCCC[C@H](C)Oc2ccc(NC(=O)Cc3ccccc3)cc2C1=O	-2	/	/	/	/	/
Cc1ccccc1C(=O)Nc1cccc(C(=O)N/N=C/c2ccc3c(c2)OCO3)c1	43*	-2	-1	28	-20	16
C[C@H](CO)N1C[C@H](C)[C@H](CN(C)S(=O)(=O)c2ccc(F)cc2)Oc2c(NC(=O)C3CC3)cccc2C1=O	1	/	/	/	/	/
COc1ccc2c(=O)c(C(=O)NCCc3ccccc3)c[nH]c2c1	55*	-4	4	-6	-1	8
O=C(CNC(=O)OCc1ccccc1)NC1CCCCCC1	5	8	-1	-6	-2	3
SMILES	esBAF inh	NadD block	SMARCA2 activ	Vif inh	GRIN3A LBD mod	SKN-1 inh
CCOC(=O)c1c(C)cc(C)n2c1nc1ccccc12	9	4	-3	1	1	40*
O=C(C[C@@H]1CC[C@@H]2NC[C@@H](O)COC[C@H]2O1)Nc1ccccc1	-3	/	/	/	/	/
CC(=O)c1cccc(Nc2nc(-c3cccc([N+](=O)[O-])c3)cs2)c1	23	25	5	/	20*	-4
C[C@@H]1CN([C@@H](C)CO)C(=O)c2ccccc2-c2ccccc2CO[C@H]1CN(C)CC1CC1	-4	/	/	/	/	/
O=C(COC(=O)COc1ccccc1)Nc1ncc([N+](=O)[O-])s1	1	4	0	-2	1	-20
O=C(CSc1ncn(-c2ccccc2)n1)c1cccs1	64*	5	3	21	1	18
O=C1/C(=C\c2ccccc2)CCc2c1[nH]c1ccccc21	34	-1	2	-2	-6	13
CN1[C@@H]2Cn3c(ccc(C4=CCCCC4)c3=O)[C@H]1[C@@H](C(=O)NCc1cc(F)cc(F)c1)[C@@H]2CO	1	/	/	/	/	/
CS(=O)(=O)c1ccc2nc(NC(=O)c3ccccc3Cl)sc2c1	15	2	6	1	-5	0
CCCC(NCC(O)COc1ccc(-c2ccccc2)cc1)c1ccccc1 (stereo not given)	/	-5	-9	-5	-2	58*
CCN(CC(=O)Nc1ccccc1C(F)(F)F)C(=O)c1ccc(NC(=O)c2cccs2)cc1	4	0	-1	10	/	47*
CO[C@@H]1CN(C)C(=O)c2cc(NC(=O)NC(C)C)ccc2OC[C@@H](C)N(CCC(F)(F)F)C[C@@H]1C	0	/	/	/	/	/
CCNC(=O)C[C@@H]1CC[C@@H]2[C@@H](COc3ccc(NC(=O)Cc4cccs4)cc3C(=O)N2C)O1	1	/	/	/	/	/
CCN(CC)CCC(c1cc(OC)c(OC)c(OC)c1)c1c(OC)cc(OC)c2ccc(=O)oc12 (stereo not given)	0	-1	3	-8	13*	-3
COc1ccc(/C(O)=C2/C(=O)C(=O)N(CCN3CCOCC3)C2c2ccccn2)cc1 (stereo not given)	44*	9	3	-7	0	-14
COCC#Cc1ccc2c(c1)O[C@@H](CN(C)CC1CCCC1)[C@H](C)CN([C@@H](C)CO)S2(=O)=O	0	/	/	/	/	/
CCC(=O)Nc1ccc(NC(=O)c2cc3ccccc3o2)c(OC)c1	43*	-3	1	15	9	9
O=C(O)CSc1cc(C(=O)c2cc(F)ccc2O)cn2c(=O)c3c(-c4ccccc4)csc3nc12	-4	19	-4	-3	4	13
COc1ccc(NC(=O)N(C)C[C@H]2Oc3c(NC(=O)Nc4ccc5c(c4)OCO5)cccc3C(=O)N([C@@H](C)CO)C[C@H]2C)cc1	-2	/	/	/	/	/
CN1CCN(C(=S)SCc2nc(N)nc(Nc3ccc(F)cc3)n2)CC1	/	-3	0	-1	-2	13
C[C@@H]1CN([C@H](C)CO)C(=O)c2cccc(NC(=O)C3CCOCC3)c2O[C@H]1CN(C)C(=O)Nc1cccc2ccccc12	4	/	/	/	/	/
O=C(C[C@H]1C=C[C@H](NC(=O)c2ccc(F)cc2)[C@H](CO)O1)NCCc1ccncc1	0	/	/	/	/	/
